Test results taken from PubChem BioAssay AID652029 (The Scripps Research Institute Molecular Screening Center, 2013).
The list shows a part of the results. A number with no mark means an inactive call. Calls of active or inactive are those of the source.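 The calls were made as follows: active = inhibition of LYPLA2 enzyme probe labeling above about 50% (limit read from the data); inactive = inhibition below that limit.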

Molecular target: Acyl-protein thioesterase 2 (Homo sapiens) (UniProt O95372)
Experiment: LYPLA2 inhibitors in proteome, late-stage follow-up, gel-based competitive ABPP, fluorescence, assay provider (AID 652029);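 also: loss of FP-Rh probe labeling of the LYPLA2 gel band measured as band density; 0% = DMSO only control band and 100% = blank gel background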
Conditions: rhLYPLA2 in mouse brain proteome, gel ABPP FP-Rh; at 20 µM; hits give high values

Chain of Acyl-protein thioesterase 2 (Homo sapiens) (O95372 whole entry, looked up): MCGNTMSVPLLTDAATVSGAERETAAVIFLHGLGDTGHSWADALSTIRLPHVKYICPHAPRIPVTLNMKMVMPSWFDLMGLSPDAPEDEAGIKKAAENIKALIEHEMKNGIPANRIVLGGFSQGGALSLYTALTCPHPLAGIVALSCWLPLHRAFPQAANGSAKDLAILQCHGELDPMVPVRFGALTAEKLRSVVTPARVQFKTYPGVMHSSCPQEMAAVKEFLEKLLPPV

Row | Structure (SMILES) | inhibition
1 | CCC(=O)c1ccc(OCC(O)CN2CCN(c3cccc(C(F)(F)F)c3)CC2)cc1 (stereo not given) | 18%
2 | COc1ccc(N2CCN(C(=O)c3ccc(N4CCCCS4(=O)=O)cc3)CC2)cc1 | 49%
3 | CC(=O)c1ccc(N2CCN(C(=O)C3CCN(S(=O)(=O)c4ccc5c(c4)CC(C)N5C(=O)C4CC4)CC3)CC2)cc1 (stereo not given) | 70% (active)
4 | O=C1C2CCCN2C(=O)N1CCCCN1CCN(c2cccc(C(F)(F)F)c2)CC1 (stereo not given) | 44%
5 | O=C(CCCN1C(=O)c2cccc3cccc(c23)C1=O)N1CCN(Cc2ccc3c(c2)OCO3)CC1 | 25%
